The record followed here is PubChem BioAssay AID493074 (National Center for Advancing Translational Sciences (NCATS), 2011).

This is one part of the list. Records with an inconclusive call do not appear. Active and inactive are the calls of the source. Calls follow the shape of the dose curve; as a rule, active = well fitted cell-killing curve with a large enough effect; inconclusive = small, poorly fitted or top-dose-only effect; inactive = no such curve, though single readings can be large or run the other way.

This test is described as follows: H358 Cell Viability Secondary Assay for qHTS Assay for Epigenetic Modulators: Round 2. To be noted: H358 NSCLC viability, ATP luminescence, 72 h. The source says:
NIH Molecular Libraries Screening Centers Network [MLSCN] NIH Chemical Genomics Center [NCGC] MLSCN Grant: 1 X01 MH079860-01 Assay Provider: Elisabeth D. Martinez, University of Texas SW Medical Center NCGC Assay Overview: This secondary assay characterizes selected actives identified in the qHTS of the Locus Derepression (LDR) assay (PubChem AID 1865). The LDR assay detects the derepression of a GFP reporter that is stably integrated in a region of the genome of murine c127i mammary cells that is presumably silenced. Compounds that cause derepression of the locus to express GFP are identified by enumerating GFP positive cells using a laser-scanning microplate cytometer. Selected LDR actives were assayed for killing of H358 non-small cell lung carcinoma (NSCLC) cells. […] Cell viability was measured using a luminescence-based detection reagent that measures cellular ATP levels.
NCGC Assay Protocol Summary H358 cells were seeded at 125 cells/5 uL/well in white, solid bottom, 1536 well plates (Greiner). […] Plates were incubated 72 hours at 37deg C and 5% CO2, then 3.5 uL/well CellTiter-Glo(R) (Promega) detection reagent was added, plates were incubated at ambient temperature for 10 minutes and luminescence was measured by a ViewLux (Perkin Elmer) reader. […] A quantitative high-throughput screen identifies potential epigenetic modulators of gene expression. […]
On the technique in general: Quantitative high-throughput screening tests each substance at several concentrations.
As to `O=C1NC(=O)N(CCc2ccc(F)cc2)C(=O)/C1=C/C=C/c1ccccc1`, the Potency is 8.88 µM (active).
